Assay in all cases: DAPPL (digital affinity profiling via proximity ligation, sequencing); 10 mM Tris-HCl pH 7.5, 50 mM NaCl, 1 mM DTT, 4% glycerol, room temperature, 30 min; GST-TFs on glutathione beads, 16-mer random dsDNA library, 0.1% formaldehyde crosslink after washing; high values mean tight binding
The target of one experiment is T1, FEV (Homo sapiens, UniProt Q99581 1-238).
T1 sequence: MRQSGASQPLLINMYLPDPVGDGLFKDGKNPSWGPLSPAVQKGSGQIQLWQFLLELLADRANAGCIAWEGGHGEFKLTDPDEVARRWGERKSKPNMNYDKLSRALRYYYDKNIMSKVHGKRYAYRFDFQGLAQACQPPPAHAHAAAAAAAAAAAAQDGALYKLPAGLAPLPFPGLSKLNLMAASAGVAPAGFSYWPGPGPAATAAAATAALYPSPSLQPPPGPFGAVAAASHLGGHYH
Conditions: protein: recombinant; tags: N-terminal GST; dsDNA, one strand shown. In a few lines: (§1)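 In yeast, human transcription factors were expressed with a GST fusion, then pulled down on glutathione beads and given DNA barcodes. Pooled with a tag-only sample, they were exposed to 200 nmole of a 16-mer random double-stranded DNA library (Tris/NaCl/DTT/glycerol buffer, room temperature, 30 min), washed, crosslinked with 0.1% formaldehyde, proximity-ligated using BsaI/T4 ligase for 1 h at 37 °C, PCR-amplified and read on an Illumina NextSeq500. Each hexamer's frequency of reads for a factor, divided by the matching frequency for the tag-only sample, gives the binding signal.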

The target in a further experiment is ETV5 (Homo sapiens, UniProt P41161 1-510). Conditions: protein: recombinant; tags: N-terminal GST; dsDNA, one strand shown. Put shortly: as §1
Sequence of ETV5 (P41161 whole entry): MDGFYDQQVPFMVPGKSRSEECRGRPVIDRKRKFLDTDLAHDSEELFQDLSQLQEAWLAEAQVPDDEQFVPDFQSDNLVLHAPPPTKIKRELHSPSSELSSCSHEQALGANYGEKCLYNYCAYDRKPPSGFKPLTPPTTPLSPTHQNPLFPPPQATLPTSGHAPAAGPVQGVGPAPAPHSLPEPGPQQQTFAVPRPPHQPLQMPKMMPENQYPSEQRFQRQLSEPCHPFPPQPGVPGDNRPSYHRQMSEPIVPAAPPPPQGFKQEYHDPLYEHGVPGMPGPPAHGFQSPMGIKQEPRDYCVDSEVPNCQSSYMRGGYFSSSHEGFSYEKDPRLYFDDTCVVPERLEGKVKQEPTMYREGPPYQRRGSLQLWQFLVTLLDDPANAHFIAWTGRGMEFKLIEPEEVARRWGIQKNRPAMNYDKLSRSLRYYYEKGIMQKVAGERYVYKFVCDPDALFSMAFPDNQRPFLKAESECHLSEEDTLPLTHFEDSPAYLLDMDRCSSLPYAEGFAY
In a further experiment the target is HSF1 (Homo sapiens, UniProt Q00613 1-529). As to conditions: protein: recombinant; tags: N-terminal GST; chain copies: 3; dsDNA, one strand shown. In a few lines:
as §1

A further experiment deals with T2, SPIC (Homo sapiens, UniProt Q8N5J4 1-248).
T2 sequence: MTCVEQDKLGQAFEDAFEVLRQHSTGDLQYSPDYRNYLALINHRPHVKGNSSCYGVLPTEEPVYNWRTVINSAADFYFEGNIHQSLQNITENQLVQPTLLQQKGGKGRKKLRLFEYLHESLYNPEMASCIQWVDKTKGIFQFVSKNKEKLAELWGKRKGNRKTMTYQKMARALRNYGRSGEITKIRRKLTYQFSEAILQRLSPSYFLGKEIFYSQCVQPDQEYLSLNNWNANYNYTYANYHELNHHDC
As to conditions: protein: recombinant; tags: N-terminal GST; dsDNA, one strand shown. In a few lines:
as §1

In the next experiment the target is ELF4 (Homo sapiens, UniProt Q99607 1-663). Conditions: protein: recombinant; tags: N-terminal GST; dsDNA, one strand shown. In a few lines:
as §1

Another experiment concerns the target T3, ELK4 (Homo sapiens, UniProt P28324-2 1-405).
T3 sequence: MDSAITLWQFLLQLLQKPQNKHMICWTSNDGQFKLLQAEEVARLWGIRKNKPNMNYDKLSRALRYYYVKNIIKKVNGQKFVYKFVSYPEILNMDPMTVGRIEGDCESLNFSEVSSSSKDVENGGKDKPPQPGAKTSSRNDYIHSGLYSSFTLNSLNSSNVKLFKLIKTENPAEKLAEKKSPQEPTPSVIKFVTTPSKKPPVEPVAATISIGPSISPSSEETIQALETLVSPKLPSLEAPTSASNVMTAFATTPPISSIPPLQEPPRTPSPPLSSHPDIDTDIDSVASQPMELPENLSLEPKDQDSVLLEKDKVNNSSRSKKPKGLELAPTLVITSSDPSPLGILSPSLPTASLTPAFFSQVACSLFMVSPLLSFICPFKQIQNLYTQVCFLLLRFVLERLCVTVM
Conditions: protein: recombinant; tags: N-terminal GST; dsDNA, one strand shown. Put shortly: as §1

The next experiment has as its target T4, ETV2 (Homo sapiens, UniProt O00321 1-342).
T4 sequence: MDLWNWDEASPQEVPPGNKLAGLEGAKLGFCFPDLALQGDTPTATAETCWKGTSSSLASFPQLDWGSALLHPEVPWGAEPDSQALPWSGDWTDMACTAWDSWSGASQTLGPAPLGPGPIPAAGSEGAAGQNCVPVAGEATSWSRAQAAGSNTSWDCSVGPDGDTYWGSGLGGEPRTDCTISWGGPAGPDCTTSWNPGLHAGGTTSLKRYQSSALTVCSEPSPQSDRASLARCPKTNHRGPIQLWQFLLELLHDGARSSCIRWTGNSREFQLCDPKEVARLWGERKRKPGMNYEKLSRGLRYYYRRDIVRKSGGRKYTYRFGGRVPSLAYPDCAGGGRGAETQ
Conditions: protein: recombinant; tags: N-terminal GST; dsDNA, one strand shown. Put shortly:
as §1

Another experiment has as its target T5, ELF3 (Homo sapiens, UniProt P78545 1-371).
T5 sequence: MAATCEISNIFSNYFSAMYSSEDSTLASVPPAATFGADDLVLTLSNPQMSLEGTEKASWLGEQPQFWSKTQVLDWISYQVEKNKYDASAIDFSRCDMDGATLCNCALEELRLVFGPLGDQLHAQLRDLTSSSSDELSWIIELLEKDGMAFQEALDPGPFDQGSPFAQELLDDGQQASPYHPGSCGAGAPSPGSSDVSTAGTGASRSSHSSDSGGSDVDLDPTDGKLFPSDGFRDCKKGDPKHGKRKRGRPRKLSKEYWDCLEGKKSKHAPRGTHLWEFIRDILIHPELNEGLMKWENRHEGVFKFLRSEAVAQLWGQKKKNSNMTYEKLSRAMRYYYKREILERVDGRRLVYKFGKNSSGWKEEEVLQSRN
Conditions: protein: recombinant; tags: N-terminal GST; dsDNA, one strand shown. Put shortly:
as §1

A further experiment has as its target CRX (Homo sapiens, UniProt O43186 1-299). Conditions: protein: recombinant; tags: N-terminal GST; dsDNA, one strand shown. Put shortly: as §1
The target in a further experiment is ETV1 (Homo sapiens, UniProt P50549 1-477). As to conditions: protein: recombinant; tags: N-terminal GST; dsDNA, one strand shown. In a few lines:
as §1

Sequence of CRX (O43186 whole entry): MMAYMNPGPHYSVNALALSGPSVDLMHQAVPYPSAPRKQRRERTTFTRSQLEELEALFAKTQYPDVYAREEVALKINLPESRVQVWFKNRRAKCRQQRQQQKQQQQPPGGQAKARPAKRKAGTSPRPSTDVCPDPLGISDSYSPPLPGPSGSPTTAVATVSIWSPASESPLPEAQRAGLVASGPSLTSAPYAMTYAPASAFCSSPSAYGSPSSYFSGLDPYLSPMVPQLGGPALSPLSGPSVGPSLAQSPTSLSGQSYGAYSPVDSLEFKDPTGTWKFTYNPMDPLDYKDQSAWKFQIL
Sequence of ELF4 (Q99607 whole entry): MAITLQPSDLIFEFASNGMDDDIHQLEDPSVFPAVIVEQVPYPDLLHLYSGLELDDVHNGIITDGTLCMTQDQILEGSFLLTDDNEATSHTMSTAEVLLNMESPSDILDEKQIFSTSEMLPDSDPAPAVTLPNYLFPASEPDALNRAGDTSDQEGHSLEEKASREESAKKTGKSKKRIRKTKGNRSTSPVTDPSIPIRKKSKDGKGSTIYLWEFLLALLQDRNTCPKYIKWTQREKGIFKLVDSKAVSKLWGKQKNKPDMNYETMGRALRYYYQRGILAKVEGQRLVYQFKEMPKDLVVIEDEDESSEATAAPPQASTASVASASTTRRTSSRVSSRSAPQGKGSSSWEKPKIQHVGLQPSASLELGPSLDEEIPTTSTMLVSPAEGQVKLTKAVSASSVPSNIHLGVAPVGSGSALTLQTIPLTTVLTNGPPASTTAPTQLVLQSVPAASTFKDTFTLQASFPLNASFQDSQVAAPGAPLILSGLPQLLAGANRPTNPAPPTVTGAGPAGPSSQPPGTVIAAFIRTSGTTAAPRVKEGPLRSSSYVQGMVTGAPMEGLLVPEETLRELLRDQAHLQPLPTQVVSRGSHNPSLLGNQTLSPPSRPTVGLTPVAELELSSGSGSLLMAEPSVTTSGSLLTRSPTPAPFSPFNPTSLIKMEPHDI
Sequence of HSF1 (Q00613 whole entry): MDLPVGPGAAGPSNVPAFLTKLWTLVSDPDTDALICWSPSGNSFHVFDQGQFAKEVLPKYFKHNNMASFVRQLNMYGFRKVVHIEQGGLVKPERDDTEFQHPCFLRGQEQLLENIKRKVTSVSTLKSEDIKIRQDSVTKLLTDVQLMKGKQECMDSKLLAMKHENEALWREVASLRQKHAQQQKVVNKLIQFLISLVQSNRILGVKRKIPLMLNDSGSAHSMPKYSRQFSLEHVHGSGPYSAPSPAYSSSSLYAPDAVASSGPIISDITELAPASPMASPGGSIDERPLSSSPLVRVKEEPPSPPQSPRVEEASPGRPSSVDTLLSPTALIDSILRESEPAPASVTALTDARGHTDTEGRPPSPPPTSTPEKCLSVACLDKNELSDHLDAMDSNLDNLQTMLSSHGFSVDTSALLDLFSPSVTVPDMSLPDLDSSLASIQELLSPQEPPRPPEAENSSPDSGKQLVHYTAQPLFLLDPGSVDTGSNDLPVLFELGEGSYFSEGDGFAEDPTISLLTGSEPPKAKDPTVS
Sequence of ETV1 (P50549 whole entry): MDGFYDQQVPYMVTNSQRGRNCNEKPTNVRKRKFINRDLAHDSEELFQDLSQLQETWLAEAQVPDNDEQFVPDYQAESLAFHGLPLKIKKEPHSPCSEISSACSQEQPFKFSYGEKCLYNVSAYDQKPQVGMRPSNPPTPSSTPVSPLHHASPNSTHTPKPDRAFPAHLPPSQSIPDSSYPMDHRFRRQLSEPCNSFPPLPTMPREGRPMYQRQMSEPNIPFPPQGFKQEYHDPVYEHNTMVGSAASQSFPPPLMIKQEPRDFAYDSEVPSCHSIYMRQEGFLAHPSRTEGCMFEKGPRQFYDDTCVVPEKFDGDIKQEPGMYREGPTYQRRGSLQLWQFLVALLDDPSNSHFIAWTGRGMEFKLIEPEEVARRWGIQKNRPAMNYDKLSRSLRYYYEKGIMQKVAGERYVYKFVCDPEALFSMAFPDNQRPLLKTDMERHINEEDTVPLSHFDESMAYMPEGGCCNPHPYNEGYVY

With CTCTTT, the binding signal is 1.47 fold enrichment (6-mer frequency, TF over GST control) with FEV; 1.42 fold enrichment (6-mer frequency, TF over GST control) in the experiment with ETV5; 1.4 fold enrichment (6-mer frequency, TF over GST control) with HSF1; 1.35 fold enrichment (6-mer frequency, TF over GST control) with SPIC; 1.44 fold enrichment (6-mer frequency, TF over GST control) with ELF4; 1.31 fold enrichment (6-mer frequency, TF over GST control) with ELK4. For the same sequence, the binding signal was 1.58 fold enrichment (6-mer frequency, TF over GST control) with ETV2; 1.4 fold enrichment (6-mer frequency, TF over GST control) with ELF3; 1.53 fold enrichment (6-mer frequency, TF over GST control) with CRX; 1.44 fold enrichment (6-mer frequency, TF over GST control) with ETV1.
For CGCGCT, the binding signal with FEV is 1.11 fold enrichment (6-mer frequency, TF over GST control); in the experiment with ETV5, 1.17 fold enrichment (6-mer frequency, TF over GST control); in the experiment with HSF1 it was 1.11 fold enrichment (6-mer frequency, TF over GST control); with SPIC it was 1.31 fold enrichment (6-mer frequency, TF over GST control); in the experiment with ELF4 it was 1.2 fold enrichment (6-mer frequency, TF over GST control); in the experiment with ELK4 it was 1.21 fold enrichment (6-mer frequency, TF over GST control). For the same sequence, the binding signal is 1.11 fold enrichment (6-mer frequency, TF over GST control) in the experiment with ETV2; 1.05 fold enrichment (6-mer frequency, TF over GST control) with ELF3; 1.06 fold enrichment (6-mer frequency, TF over GST control) in the experiment with CRX; 1.15 fold enrichment (6-mer frequency, TF over GST control) with ETV1.
As to GTTTCG, the binding signal with FEV is 1.27 fold enrichment (6-mer frequency, TF over GST control); with ETV5, 1.28 fold enrichment (6-mer frequency, TF over GST control); in the experiment with HSF1, 1.44 fold enrichment (6-mer frequency, TF over GST control); with SPIC, 1.24 fold enrichment (6-mer frequency, TF over GST control); with ELF4, 1.33 fold enrichment (6-mer frequency, TF over GST control); in the experiment with ELK4, 1.34 fold enrichment (6-mer frequency, TF over GST control). Besides, the binding signal is 1.24 fold enrichment (6-mer frequency, TF over GST control) with ETV2; 1.09 fold enrichment (6-mer frequency, TF over GST control) with ELF3; 1.09 fold enrichment (6-mer frequency, TF over GST control) with CRX; 1.27 fold enrichment (6-mer frequency, TF over GST control) with ETV1.
With TCCATA, the binding signal with FEV is 1.21 fold enrichment (6-mer frequency, TF over GST control); in the experiment with ETV5 it was 1.3 fold enrichment (6-mer frequency, TF over GST control); with HSF1 it was 1.44 fold enrichment (6-mer frequency, TF over GST control); with SPIC, 1.3 fold enrichment (6-mer frequency, TF over GST control); with ELF4 it was 1.2 fold enrichment (6-mer frequency, TF over GST control); with ELK4 it was 1.25 fold enrichment (6-mer frequency, TF over GST control). The binding signal with ETV2 was 1.19 fold enrichment (6-mer frequency, TF over GST control); in the experiment with ELF3 it was 1.11 fold enrichment (6-mer frequency, TF over GST control); in the experiment with CRX, 1.48 fold enrichment (6-mer frequency, TF over GST control); with ETV1, 1.32 fold enrichment (6-mer frequency, TF over GST control).
On to ATAGAA, for which the binding signal in the experiment with FEV was 1.04 fold enrichment (6-mer frequency, TF over GST control); in the experiment with ETV5 it was 1.05 fold enrichment (6-mer frequency, TF over GST control); in the experiment with HSF1, 1.93 fold enrichment (6-mer frequency, TF over GST control); with SPIC, 1.03 fold enrichment (6-mer frequency, TF over GST control); with ELF4 it was 1.1 fold enrichment (6-mer frequency, TF over GST control); in the experiment with ELK4, 1.02 fold enrichment (6-mer frequency, TF over GST control). Moreover, the binding signal was 1.01 fold enrichment (6-mer frequency, TF over GST control) with ETV2; 1 fold enrichment (6-mer frequency, TF over GST control) in the experiment with ELF3; 1.28 fold enrichment (6-mer frequency, TF over GST control) in the experiment with CRX; 1.12 fold enrichment (6-mer frequency, TF over GST control) in the experiment with ETV1.
CTCGAT: the binding signal is 1.29 fold enrichment (6-mer frequency, TF over GST control) with FEV; 1.3 fold enrichment (6-mer frequency, TF over GST control) in the experiment with ETV5; 2.06 fold enrichment (6-mer frequency, TF over GST control) with HSF1; 1.46 fold enrichment (6-mer frequency, TF over GST control) in the experiment with SPIC; 1.43 fold enrichment (6-mer frequency, TF over GST control) with ELF4; 1.59 fold enrichment (6-mer frequency, TF over GST control) in the experiment with ELK4. For the same sequence, the binding signal was 1.25 fold enrichment (6-mer frequency, TF over GST control) with ETV2; 1.09 fold enrichment (6-mer frequency, TF over GST control) with ELF3; 1.48 fold enrichment (6-mer frequency, TF over GST control) in the experiment with CRX; 1.27 fold enrichment (6-mer frequency, TF over GST control) in the experiment with ETV1.
ATCCTT: the binding signal was 1.64 fold enrichment (6-mer frequency, TF over GST control) in the experiment with FEV; 1.67 fold enrichment (6-mer frequency, TF over GST control) with ETV5; 1.98 fold enrichment (6-mer frequency, TF over GST control) in the experiment with HSF1; 1.74 fold enrichment (6-mer frequency, TF over GST control) with SPIC; 1.7 fold enrichment (6-mer frequency, TF over GST control) in the experiment with ELF4; 1.77 fold enrichment (6-mer frequency, TF over GST control) in the experiment with ELK4. The binding signal in the experiment with ETV2 is 1.57 fold enrichment (6-mer frequency, TF over GST control); with ELF3 it was 1.47 fold enrichment (6-mer frequency, TF over GST control); in the experiment with CRX, 2.37 fold enrichment (6-mer frequency, TF over GST control); with ETV1, 1.67 fold enrichment (6-mer frequency, TF over GST control).

Source of the values: PMC7862700, “An all-to-all approach to the identification of sequence-specific readers for epigenetic DNA modifications on cytosine”.
